An excerpt weighted towards active compounds, which were near 3.4% of everything screened.
ADAM17 inh – ADAM17 inhibitors, primary screen, biochemical, QFRET; Disintegrin and metalloproteinase domain-containing protein 17 (Homo sapiens), P78536; AID 720648, 2013; recombinant ADAM17, EDANS/DABCYL FRET peptide cleavage; inhibition, % at 6.95 µM; actives 0.83% (n = 370,000);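 active = inhibition above the mean of compounds lying between control limits plus 3 SD, set per campaign, cut at about 8.5% in these data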;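 also: 0% = DMSO-only wells as the low control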
HGIII-sPLA2 inh – human group III sPLA2 inhibitors, primary screen, biochemical, QFRET, BODIPY PC-A2 liposome substrate; Group 3 secretory phospholipase A2 (Homo sapiens), Q9NZ20; QFRET BODIPY PC-A2 liposome hydrolysis, fluorescence; inhibition, % at 12.2 µM; actives 0.56% (n = 370,000); AID 743126, 2013;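 active = inhibition above mean plus 3 SD of compounds lying within the high and low control bounds, cut at about 19% in these data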;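 also: 0% = median of test compound wells and 100% = no enzyme DMSO wells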
proKLK7 act – proKLK7 zymogen activators, primary screen, biochemical, fluorescence intensity; actives 0.9% (n = 370,000); AID 652039, 2013; activation, % at 7 µM; purified proKLK7, EDANS-DABCYL substrate fluorescence; 100% is mature enzyme control, 0% vehicle; Kallikrein-7 (Homo sapiens), P49862;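 active = activation above the mean of all tested compounds plus 3 SD, computed per campaign excluding outliers beyond control limits, cut at about 13% in these data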
NRP1-CendR mod – modulators of CendR peptide binding to NRP-1, primary screen, biochemical, fluorescence polarization, uHTS | Neuropilin-1 (Homo sapiens), O14786 | FAM-RPARPAR peptide binding to NRP-1 | inhibition, % at 25 µM | actives 0.85% (n = 360,000);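 active = inhibition or corrected inhibition above about 18%, plus a signal ratio from 0.5 to 1.5, limit read from the data, passing the limit was not always enough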
ADAM10 inh – human ADAM10 inhibitors, primary screen, biochemical, QFRET, HTS; recombinant ADAM10, EDANS/DABCYL FRET peptide cleavage, 3 h; inhibition, % at 7 µM; actives 0.62% (n = 370,000);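 active = inhibition above a per-campaign cutoff equal to the mean of compounds falling between control-based bounds plus 3 SD, cut at about 20% in these data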;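 also: 0% = DMSO wells while the 100% control is not disclosed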
Target sequence (O14672 214-748 limits assumed): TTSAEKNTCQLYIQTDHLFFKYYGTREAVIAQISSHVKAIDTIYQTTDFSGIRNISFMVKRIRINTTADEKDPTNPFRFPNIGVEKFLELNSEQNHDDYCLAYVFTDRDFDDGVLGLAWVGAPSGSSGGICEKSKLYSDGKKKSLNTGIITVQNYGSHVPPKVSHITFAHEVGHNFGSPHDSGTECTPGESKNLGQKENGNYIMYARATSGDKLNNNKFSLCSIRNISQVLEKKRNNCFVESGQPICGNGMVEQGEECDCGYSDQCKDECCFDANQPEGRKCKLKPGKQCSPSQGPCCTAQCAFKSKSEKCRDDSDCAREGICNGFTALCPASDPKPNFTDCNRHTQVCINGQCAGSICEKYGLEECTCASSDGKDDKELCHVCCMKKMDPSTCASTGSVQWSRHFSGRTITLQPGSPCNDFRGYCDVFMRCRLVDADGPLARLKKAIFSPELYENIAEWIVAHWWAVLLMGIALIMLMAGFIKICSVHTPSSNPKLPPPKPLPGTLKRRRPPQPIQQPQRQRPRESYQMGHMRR
ADAM10 confirm – human ADAM10 inhibitors, confirmation, biochemical, QFRET, triplicate | actives 1% (n = 2,100) | inhibition, % at 6.95 µM | ADAM10 QFRET peptide cleavage, EDANS fluorescence | shares compounds with ADAM10 inh;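 active = inhibition above about 20% chosen separately for each screening run, limit read from the data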;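 also: 0% = DMSO wells and 100% = marimastat wells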
ADAM17 ctr – ADAM17 inhibitors, counter-screen for ADAM10 exosite inhibitor project, biochemical, QFRET, high throughput | shares compounds with ADAM10 inh | inhibition, % at 6.95 µM | ADAM17 QFRET peptide cleavage, EDANS fluorescence | AID 743214, 2013 | actives 0.5% (n = 2,100);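 active = mean triplicate inhibition above the solvent-only control wells' mean plus 3 SD, cut at about 12% in these data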;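 also: 0% = DMSO wells and 100% = marimastat wells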
* marks the source's active call; other numbers are inactive results; i = inactive; x = not tested or not shown.

SMILES	ADAM17 inh	HGIII-sPLA2 inh	proKLK7 act	NRP1-CendR mod	ADAM10 inh	ADAM10 confirm	ADAM17 ctr
COC(C[C@H](O)C[C@@H](O)[C@H](C)OCc1ccccc1)OC	-5	11	0	6	-10	x	x
C/C(=N\Nc1nc2ccccc2s1)c1cccs1	7	-3	1	6	25*	8	3
Cc1ccc(Nc2c([N+](=O)[O-])cc(C(=O)N3CC(=O)Nc4ccccc43)cc2[N+](=O)[O-])c(C)c1	3	16	0	6	20*	7	2
O=C(N1CCC(C(O)(c2ccccc2)c2ccccc2)CC1)n1ncc(C(O)(c2ccccc2)c2ccccc2)n1	8	-12	x	x	15	x	x
S=c1[nH]nc(CSc2nc3ccccc3s2)n1Cc1ccccc1	1	-16	0	6	22*	-1	0
COc1cc(C(O)c2nc(-c3cccc(C(F)(F)F)c3)cs2)ccc1F (stereo not given)	8	-10	0	2	21*	5	1
CC(C)(C)c1ccc(C(=O)NNC(=S)NC(=O)c2cccnc2)cc1	1	11	1	2	1	x	x
c1ccc(-c2cccc3[nH]cc(-c4ccccc4)c23)cc1	1	-44	-1	x	-7	x	x
C=CCn1c(COc2ccc(Cl)cc2)nnc1SCC(=O)Nc1ccc(S(N)(=O)=O)cc1	6	-33	1	-13	6	x	x
CC1C/C(=N\Nc2ccc(S(N)(=O)=O)cc2[N+](=O)[O-])CC(C)(C)C1 (stereo not given)	4	17	0	-3	3	x	x
Cc1cc(-c2n[nH]c(=S)n2N=Cc2ccc(OCc3ccccc3)cc2)n[nH]1	3	2	0	x	3	x	x
CCCCN1C(=O)N2Cc3cc(OC)ccc3C2CS1(=O)=O (stereo not given)	-2	-2	0	x	-4	x	x
C[C@@H]1COc2cccc(NCCO)c2S(=O)(=O)N1	0	9	1	x	-15	x	x
CCOc1ccc(NC(=O)c2ccc(CN3CCc4ccccc4C3)cc2)cc1	8	9	0	-11	20*	11	5
COC(=O)C1CN(CCc2ccccc2)CCS(=O)(=O)N1Cc1ccc(Cl)cc1 (stereo not given)	0	-8	0	x	-66	x	x
COc1ccc2[nH]c3c(c2c1)CCN[C@]31C(=O)N(c2ccccc2)c2ccccc21	-2	-1	0	x	-5	x	x
COc1ccccc1NC(=O)C1=C(C)Nc2nc(-c3ccccc3)nn2C1c1ccccn1 (stereo not given)	2	-9	1	-2	67*	1	0
Cc1cccnc1NC(=O)COc1ccc2oc3c(c2c1)CCCC3	-3	-1	0	8	82*	4	1
CCNC(=O)N(C)[C@H]1C[C@H]2c3[nH]c4cccc(-c5cccc(F)c5)c4c3CCN2C(=O)[C@H]1[C@H](C)O	-340	-6	-29	x	i	x	x
